Drawing on PubChem BioAssay (NCATS), this text covers outcome for 25 compounds.

Structures are written as SMILES. Records with an inconclusive call do not appear. Calls of active or inactive are those of the source. The call rests on the fitted dose curve; in most records, active means well fitted inhibition curve with a large enough effect; inconclusive means small, poorly fitted or top-dose-only effect; inactive means flat fitted curve, though single readings scatter.

This assay is described as follows: qHTS of Trypanosoma Brucei Inhibitors: LOPAC Validation (AID 624147). The following applies: purified enzyme assay, luminescence, 45 min; series mostly up to 57.5 µM. The text has this: Members of the Trypanosomatidae family of parasitic protozoans cause a spectrum of diseases throughout the tropical and subtropical world. Sleeping sickness, caused by two subspecies of Trypanosoma brucei, is endemic to areas of sub-Saharan Africa, while Chagas' disease, a manifestation of Trypanosoma cruzi infection, is prevalent throughout Central and South America. In addition, many species of Leishmania are responsible for a range of cutaneous and visceral diseases, causing ulcers, destructive lesions and kalaazar, a lethal infection of the viscera. These diseases cause severe public health and economic burdens on populations that are often already caught in a tragic cycle of poverty, poor nutrition and disease. Collectively, parasites of the trypanosomatid family infect 30 million people worldwide (~500 million live in endemic areas), and account for ~130K deaths annually. Existing treatments have developed little in the past 50 years, and suffer from toxicity, poor efficacy and resistance; the goal of this project is to develop lead drugs that will be suitable for entry into pre-clinical trials.
Glycolysis in axenically cultured T. cruzi, representing the intracellular pathogenic stage, is also essential for these parasites. {Engel, 1987} This project aims to discover and optimize selective inhibitors of the glycolytic enzyme pyruvate kinase (PYK) from Trypanosoma brucei, the parasite that causes sleeping sickness. […] Trypanosomatid PYKs show significant differences from their human counterparts including only 47-50% sequence identity and different allosteric and activation properties.{Callens, 1992} To this end, a qHTS was done against the MLSMR to discover inhibitors.
NIH Molecular Libraries Probe Production Network [MLPCN]
NIH Chemical Genomics Center [NCGC]
PI Name: Malcolm Walkinshaw, University of Edinburgh
2 uL of TbPYK/substrate buffer (columns 1-3, 5-48) are dispensed into Greiner white solid bottom 1536-well assay plates; column 4 receives only TEA buffer as 0x TbPYK controls. Compounds are then transferred via Kalypsys pin tool equipped with 1536-pin array (10 nL slotted pins, V&P Scientific, San Diego, CA). Following addition of compound, 2 uL of ADP (130 uM final concentration, all columns) is added to initiate the reaction. The plates are then incubated at room temperature for 45 minutes. Kinase-Glo Plus reagent is added (3 uL) and plates incubated for 10 minutes, before being transferred to a ViewLux high-throughput CCD imager (PerkinElmer) wherein single end-point measurements of luminescence are acquired using a clear filter. All reagents are diluted in an assay buffer consisting of 50 mM TEA (pH 7.2), 100 mM KCl, 10 mM MgCl2, 0.05% BSA and 0.01% Tween-20.
All screening operations will be performed on a fully integrated robotic system (Kalypsys, San Diego, CA) containing one RX-130 and two RX-90 anthropomorphic robotic arms (Staeubli, Duncan, SC). Library plates will be screened starting from the lowest and proceeding to the highest concentration. Vehicle-only plates, with DMSO being pin-transferred to columns 5-48, will be inserted uniformly at the beginning and the end of each library in order to monitor and record any shifts in the background, which can be affected by reagent dispensers or loss in enzyme activity over time. Screening data will be corrected, normalized, and concentration-effect relationships will be derived by using publicly-available curve fitting algorithms developed in-house (http://ncgc.nih.gov/pub/openhts).
As for `CC(C)C[C@H]1C(=O)N2CCC[C@H]2[C@]2(O)O[C@](NC(=O)[C@@H]3C=C4c5cccc6[nH]c(Br)c(c56)C[C@H]4N(C)C3)(C(C)C)C(=O)N12`, the compound was called inactive. With `CC[C@H](C)C(=O)O[C@H]1CCC=C2C=C[C@H](C)[C@H](CC[C@@H]3C[C@@H](O)CC(=O)O3)[C@H]21`, the result was inactive. With `CCC(NC(C)C)C(O)c1ccc(O)c(O)c1` (stereo not given), the compound was called inactive. On to `C[C@@H]1C(=O)NC2=Nc3cccc(Cl)c3CN21`, for which the result was inactive. Consider `CC1(C)CCC(NC(=O)[C@@H](N)CCC(=O)O)CC1`, for which the result was inactive. Regarding `CNCCC=C1c2ccccc2CCc2ccccc21`, the result was inactive. Take `O=C(O)c1cc2cc(Cc3cccnc3)ccc2o1`: the outcome was inactive. Turning to `CC(=O)O[C@H]1C[C@@H]2CC[C@@H]3[C@H](CC[C@@]4(C)[C@H]3C[C@H]([N+]3(C)CCCCC3)[C@@H]4OC(C)=O)[C@@]2(C)C[C@@H]1[N+]1(C)CCCCC1`, the result was inactive. For `N[C@H](CO)C(=O)O` the value was “inactive”. On to `CCCn1c(=O)[nH]c(=O)c2[nH]cnc21`, for which the compound was called inactive.

As to `C[N+]1(CCCCC[N+]2(C)CCCC2)CCCC1`, the outcome was inactive. In the case of `CCCC1O[C@@H]2C[C@H]3[C@@H]4CCC5=CC(=O)C=C[C@]5(C)[C@H]4[C@@H](O)C[C@]3(C)[C@]2(C(=O)CO)O1` (stereo not given in full), the compound was called inactive. Turning to `COc1cc(NS(C)(=O)=O)ccc1Nc1c2ccccc2nc2ccccc12`, the compound was classed as inactive. For `COc1cc2c(cc1O)CC[C@@H]1[C@@H]2CC[C@]2(C)[C@@H](O)CC[C@@H]12` the value was “inactive”; for `CC(CCc1ccccc1)NCC(O)c1ccc(O)c(C(N)=O)c1` (stereo not given), “inactive”. For the compound `Nc1cc(Cl)c(NC2=NCCN2)c(Cl)c1`, the result was inactive. As to `COC(=O)[C@H]1[C@H]2C[C@H]3c4[nH]c5ccccc5c4CCN3C[C@H]2CC[C@@H]1O`, the outcome was inactive. Take `CN1C2CCC1CC(OC(=O)c1c[nH]c3ccccc13)C2` (stereo not given): the compound was classed as inactive.

With `C[C@]12CC[C@@H]3c4ccc(O)cc4CC[C@H]3[C@@H]1CC[C@@H]2O`, the compound was called inactive. For `C1CCc2nnnn2CC1`, the compound was classed as inactive. `O=C1CCC(c2ccc(-n3ccnc3)cc2)=NN1`: the compound was classed as inactive. Turning to `CNCCC(Oc1ccccc1C)c1ccccc1` (stereo not given), the compound was called inactive. Consider `CC(C)COC(=O)OCN1C(=O)CN(CCN2CC(=O)N(COC(=O)OCC(C)C)C(=O)C2)CC1=O`, for which the outcome was inactive. As for `N[C@@H](Cc1cnc[nH]1)C(=O)O`, the compound was called inactive. Turning to `Oc1ccc(O)cc1`, the compound was called inactive.
